Our source for the Potency values is PubChem BioAssay (NCATS).

Test [1] deals with Zika virus NS2B-NS3 protease (unlinked complex). The test is described as follows: Primary screen GU Rhodamine qHTS for Zika virus inhibitors: Unlinked NS2B-NS3 protease assay (AID 1347159). Note: nearly all actives have a fitted effect of over 60% in size. Note: potency is the fitted concentration of half-maximal effect. The procedure, abridged:
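Compounds, tested up to 114 microM, were incubated for 15 minutes with 25 nM unlinked NS2B-NS3 protease at pH 8.0. Cleavage of 1.5 microM Rhodamine110 substrate was then followed by fluorescence for 15 minutes.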
In general terms: Quantitative high-throughput screening tests each substance at several concentrations.

Test [2] has as its system Zika virus NS2B-NS3 protease (linked construct). The test can be described thus: Primary screen NINDS Rhodamine qHTS for Zika virus inhibitors (AID 1347160). Note: nearly all actives have a fitted effect of over 55% in size. The procedure, abridged: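 Percent inhibition, normalized to uninhibited and enzyme-free controls, is fitted to a 4-parameter Hill equation. Fluorescence change comes from a 15-min cleavage of 1.5 microM bis-peptide Rhodamine110 substrate by 25 nM linked NS2B-NS3 at room temperature.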

Results filed as inconclusive are left out. A call without a number means that no potency is given here. Active and inactive are the calls of the source. Calls come from the whole dose curve; as a rule, active = well fitted inhibition curve with a large enough effect; inconclusive = small, poorly fitted or top-dose-only effect; inactive = no such curve, though single readings can be large or run the other way.

In the case of `COc1ncc(Nc2ncc([C@@H](C)N3CCN(S(C)(=O)=O)CC3)cc2-c2nc(C)nc(N)n2)cc1F`, the Potency in test [1] is 44.7 µM (active). For the same compound, in test [2], the Potency entry was “inactive”.
Regarding `C[C@@H](Oc1cc(-n2cnc3ccc(OC4CCN(C)CC4)cc32)sc1C(N)=O)c1ccccc1C(F)(F)F`, the Potency entry in test [1] and in test [2] was “inactive” throughout.
Take `CC(C)=CCC[C@](C)(O)[C@H]1CC[C@]2(C)[C@@H]1[C@H](O)CC1[C@@]3(C)CC[C@H](O)C(C)(C)[C@@H]3[C@@H](O[C@@H]3O[C@H](CO)[C@@H](O)[C@H](O)[C@H]3O[C@@H]3O[C@H](CO)[C@@H](O)[C@H](O)[C@H]3O)C[C@]12C` (some centres undefined): the Potency entry in test [1] and in test [2] was “inactive” in each case.
As for `COc1ccc(CC2C(=O)NC(C)C(=O)N(C)C3Cc4ccc(cc4)Oc4cc(ccc4OC4OC(CO)C(O)C(O)C4O)CC(C(=O)NC(C)C(=O)NC(C)C(=O)N2C)N(C)C3=O)cc1` (centres undefined), the Potency result in test [1] and in test [2] was “inactive” throughout.
Take `COC(=O)c1cc(OC)cc(OC)c1C(=O)c1c(OC)cc2c(c1O)C1CCCC(C)(O2)O1` (centres undefined): the Potency result in test [1] and in test [2] was “inactive” each time.
Take `O=C(CSc1nc2c(c(=O)n1-c1ccccc1)SCC2)Nc1ccc(-c2ccccc2)cn1`: the Potency entry in test [1] and in test [2] was “inactive” in each case.
For `Cn1c(=O)n(-c2ccc(C(C)(C)C#N)cc2)c2c3cc(C#Cc4cccnc4)ccc3ncc21`, the Potency entry in test [1] and in test [2] was “inactive” each time.
Turning to `CC(C)CN(C[C@@H](O)[C@H](Cc1ccccc1)NC(=O)O[C@@H]1CO[C@H]2OCC[C@H]21)S(=O)(=O)c1ccc(N)cc1`, the Potency result in test [1] and in test [2] was “inactive” in each case.
As to `CC(=O)O[C@@H]1c2c(C)coc2C(=O)[C@@]23O[C@@H]2CC[C@H](C)[C@@]13C`, the Potency result in test [1] and in test [2] was “inactive” in each case.
For `CC1CC(C(O)C(C)(C)O)OC2CC3(C)C4(C)CCC5C(C)(C)C(=O)CCC5(C)C4CCC3(O)C12O` (centres undefined), the Potency entry in test [1] and in test [2] was “inactive” in each case.
As for `CCOc1ccc2nc(SCCN3CCOCC3)[nH]c2c1`, the Potency result in test [1] and in test [2] was “inactive” in each case.
Consider `CC1=C(CO)C(=O)O[C@@H]([C@@H](C)[C@H]2CC[C@H]3[C@@H]4C[C@H]5O[C@]56[C@@H](O)C=CC(=O)[C@]6(C)[C@H]4CC[C@]23C)C1`, for which the Potency entry in test [1] and in test [2] was “inactive” throughout.
Take `CN(C)C/C=C/C(=O)Nc1cc2c(Nc3ccc(F)c(Cl)c3)ncnc2cc1OC1CCOC1` (centres undefined): the Potency result in test [1] and in test [2] was “inactive” in each case.
For the compound `C[C@H](NC(c1cccc2[nH]c(=O)c(=O)[nH]c12)P(=O)(O)O)c1ccc(Br)cc1` (some centres undefined), the Potency entry in test [1] and in test [2] was “inactive” in each case.
For the compound `COc1nc2sc(C(=O)NC3CC3)c(N)c2c(C)c1Cl`, the Potency result in test [1] and in test [2] was “inactive” in each case.
For `C=C(C)C1CCC(C)C12CC(O)C1(C)OC1C2OC(=O)C(N)CCC(=O)O` (centres undefined), the Potency result in test [1] and in test [2] was “inactive” each time.
Turning to `CO[C@H]1O[C@@H]2O[C@]3(C)CC[C@H]4[C@H](C)CC[C@@H]([C@H]1C)[C@@]24OO3`, the Potency entry in test [1] and in test [2] was “inactive” each time.
As to `O=C(OC[C@H]1O[C@H](O[C@]2(CO)O[C@H](CO)[C@@H](O)[C@@H]2O)[C@H](O)[C@@H](O)[C@@H]1O)c1ccccc1`, the Potency entry in test [1] and in test [2] was “inactive” each time.
For the compound `C/C(=C\CC[C@@H](C)[C@H]1CC(O)[C@@]2(C)C3CC[C@H]4C(C)(C)[C@@H](OC5OCC(O)C(O)C5OC5OC(CO)C(O)C(O)C5O)CC[C@@]45C[C@@]35CC(O)[C@]12C)C(=O)O` (some centres undefined), the Potency result in test [1] and in test [2] was “inactive” in each case.
Take `COC(=O)c1ccccc1O[C@@H]1O[C@H](CO)[C@@H](O)[C@H](O)[C@H]1O[C@@H]1O[C@@H](C)[C@H](O)[C@@H](O)[C@H]1O`: the Potency result in test [1] and in test [2] was “inactive” in each case.
With `COC(=O)N(C)c1c(N)nc(-c2nn(Cc3ccccc3F)c3ncccc23)nc1N`, the Potency result in test [1] and in test [2] was “inactive” throughout.
For the compound `O=C(c1cn(Cc2cncn2Cc2ccc(Br)cc2)cc1-c1cccc2ccccc12)N1CCOCC1`, the Potency entry in test [1] and in test [2] was “inactive” each time.
For `CC(C)=CC/C=C(\C)[C@H]1CC[C@]2(C)[C@@H]1[C@H](O)C[C@@H]1[C@@]3(C)CC[C@H](O)C(C)(C)[C@@H]3[C@@H](O[C@@H]3O[C@H](CO)[C@@H](O)[C@H](O)[C@H]3O)C[C@]12C`, the Potency result in test [1] and in test [2] was “inactive” in each case.
On to `CNC(=S)NS(=O)(=O)c1cc(CCNC(=O)c2cc(Cl)ccc2OC)ccc1OC`, for which the Potency result in test [1] and in test [2] was “inactive” in each case.
Regarding `CC(C)C(=O)OC[C@H]1O[C@H](O[C@H]2O[C@H](CO)[C@@H](O)[C@H](O)[C@H]2O)[C@H](O)[C@@H](O)[C@@H]1O`, the Potency entry in test [1] and in test [2] was “inactive” throughout.
Consider `Cc1ccc(S(=O)(=O)c2ccc([N+](=O)[O-])o2)cc1`, for which the Potency entry in test [1] and in test [2] was “inactive” in each case.
`COc1cc(O)cc(C)c1C(=O)O[C@H]1[C@@H](OC(C)=O)[C@H](n2ccc(=O)[nH]c2=O)O[C@@H]1CO`: the Potency entry in test [1] and in test [2] was “inactive” throughout.
